SMILES strings stand for the structures. The list shows a part of the results. Unmarked numbers belong to inactive results.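 The calls were made as follows: active = compounds giving 40% or more inhibition at 20 µM in any one of the three replicates; inactive = the rest.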

The record followed here is PubChem BioAssay AID504715 (Sanford-Burnham Center for Chemical Genomics, 2011).

In this assay the target is Uracil-DNA glycosylase (Escherichia coli (strain K12)) (UniProt P12295). Put plainly: uracil-DNA glycosylase inhibition, oligo cleavage readout – biochemical, single concentration, fluorescence, FAM/TAMRA oligo, counter-screen for APOBEC3G inhibitor project, confirmation (AID 504715).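 Also: plate controls were DMSO wells with UDG and oligo for no effect and DMSO wells lacking both for full effect; inhibitors lower the FAM signal released by uracil excision and alkaline cleavage.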 The following applies: UDG counterscreen, at 20 µM, stronger effect = higher value. A general note: The purpose of a counterscreen is to sort out artefacts and off-target activity.
Sequence of Uracil-DNA glycosylase (Escherichia coli (strain K12)) (P12295 whole entry, looked up): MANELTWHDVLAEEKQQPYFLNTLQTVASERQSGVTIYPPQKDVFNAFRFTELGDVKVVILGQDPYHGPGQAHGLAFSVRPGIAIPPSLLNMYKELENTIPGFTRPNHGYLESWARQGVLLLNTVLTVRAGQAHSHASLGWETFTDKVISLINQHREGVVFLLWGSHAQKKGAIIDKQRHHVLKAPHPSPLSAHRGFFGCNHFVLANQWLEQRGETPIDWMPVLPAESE

Consider `S=c1[nH]nc(NCCc2ccccc2)s1`, for which the inhibition is -0.78%.

For `S=c1[nH]nc2c3c4c(sc3ncn12)CCCC4`, the inhibition is -7.25%.

As for `COc1ccccc1-n1c(-c2cc(-c3ccco3)[nH]n2)n[nH]c1=S`, the inhibition was -3.83%. Take `Cc1ccnc(-n2sc3ccccc3c2=O)n1`: the inhibition was -5.94%. Then `CC(=O)N(C1=C(Cl)C(=O)c2ccccc2C1=O)c1ccc(C(=O)O)cc1`, with -2.05%. With `Cc1cccc(-n2c(N)c(C(=O)N3CCN(C)CC3)sc2=S)c1`, the inhibition was -3.91%.

As to `S=c1[nH]ccn1-c1ccc(Cl)cc1`, the inhibition was 2.81%. As to `Cc1cc(-c2n[nH]c(=S)n2/N=C/c2ccco2)n[nH]1`, the inhibition is 2.12%. The figure for `CCC(CC)c1nnc(NC(=O)C2CCN(C(=O)c3ccco3)CC2)s1` is 4.07%. For the compound `Nc1ccccc1SC(C[N+](=O)[O-])c1ccccc1` (stereo unspecified), the inhibition was -4.66%.

For the compound `S=c1[nH]nc(-c2ccncc2)n1/N=C/c1ccccc1Cl`, the inhibition was -3.82%. Consider `CCOc1ccc(NC(=O)c2ccc(NC(=O)COC(=O)c3ccc(NC(=O)CC#N)cc3)cc2)cc1`, for which the inhibition is 2.3%. Turning to `O=C1CC(Sc2ncn[nH]2)C(=O)N1c1ccccc1` (stereo unspecified), the inhibition was -0.97%. Take `Cc1ccc(C(=O)c2c(NC(=O)c3ccccc3)sc(C)c2C)cc1`: the inhibition was 2.57%. Take `Cc1ccc(S(=O)(=O)N(C)CC(=O)NCCc2c[nH]c3ccccc23)cc1`: the inhibition was -2.52%. On to `CCOc1cc(C(=S)N2CCOCC2)ccc1O`, for which the inhibition is -2.88%. For the compound `S=c1[nH]nc(Nc2ccccc2)s1`, the inhibition was 6.03%. For the compound `Cc1cc(C)c2c(-c3ccc(F)cc3)c(C#N)c(=O)n(C)c2n1`, the inhibition is -3.68%. The figure for `S=c1[nH]nc(-c2ccco2)n1/N=C/c1ccccc1` is -2.84%. As for `COCc1c(N)c(C)nc(Cl)c1C#N`, the inhibition was -3.83%. Then `O=C1C=CC(=O)N1c1ccc(N2CCCCC2)cc1`, with -1.51%.

What is called inhibition is the change of the read-out against control, counted positive when it falls.
